According to PubChem BioAssay:
Values joined by “and” are separate entries in the source; they are usually repeats but may differ in a detail not shown here. Equal values may be shown once.

Test: viability loss with induced miR-34 in A549 – imaging, A549 dox-inducible miR-34, nuclei and caspase counts, primary screen (AID 1347080); note: test concentration not given here
Conditions: A549 miR-34 inducible, Hoechst nuclei count, 48 h; measured here: total cells without miR-34 induction

| SMILES | cell count |
| --- | --- |
| NC(=O)c1ncn([C@@H]2O[C@H](CO)[C@@H](O)[C@H]2O)c1O | 9890 |
| CCN1CCN(C(=O)N[C@@H](C(=O)N[C@@H]2C(=O)N3C(C(=O)O)=C(CSc4nnnn4C)CS[C@H]23)c2ccc(O)cc2)C(=O)C1=O | 9050 and 11000 |
| CC(C)(C)NC(=O)[C@H]1CC[C@H]2[C@@H]3CC[C@H]4NC(=O)C=C[C@]4(C)[C@H]3CC[C@]12C | 9320 and 10500 |
| CC(=O)O[C@H]1C[C@@H]2CC[C@@H]3[C@H](CC[C@@]4(C)[C@H]3C[C@H]([N+]3(C)CCCCC3)[C@@H]4OC(C)=O)[C@@]2(C)C[C@@H]1N1CCCCC1 | 10500 |
| CNC[C@H](O)c1ccc(O)c(O)c1 | 10500 |
| Nc1ccc(S(N)(=O)=O)cc1 | 10100 and 8510 and 12900 |
| C[C@@](Cc1ccc(O)c(O)c1)(NN)C(=O)O | 9400 and 9340 and 9790 |
| CO[C@@]12[C@H](COC(N)=O)C3=C(C(=O)C(C)=C(N)C3=O)N1C[C@@H]1N[C@@H]12 | 1060 and 1090 |
| CC(=O)O[C@]1(C(C)=O)CC[C@H]2[C@@H]3C=C(Cl)C4=CC(=O)[C@@H]5C[C@@H]5[C@]4(C)[C@H]3CC[C@@]21C | 9300 and 9380 |
| CCC(=O)O[C@]1(C(=O)SCF)[C@H](C)C[C@H]2[C@@H]3C[C@H](F)C4=CC(=O)C=C[C@]4(C)[C@@]3(F)[C@@H](O)C[C@@]21C | 7420 and 6760 |
| O=c1[nH]c(=O)n([C@H]2C[C@H](O)[C@@H](CO)O2)cc1F | 4020 |
| CC1(C)O[C@@H]2C[C@H]3[C@@H]4C[C@H](F)C5=CC(=O)C=C[C@]5(C)[C@@]4(F)[C@@H](O)C[C@]3(C)[C@]2(C(=O)CO)O1 | 7920 and 8070 |
